Beta2AR agonist: activates human beta-2 adrenergic receptor causing internalization; Am2.2-beta2AR cells, FAP receptor internalization, flow cytometry; response, % (no concentration beside the values); 0.43% of 340,000 active; AID 504454;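 active means response above a set limit, near 3 SD of response in nonfluorescent compounds, cut at about 42% in these data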
Target sequence (P07550 whole entry, looked up): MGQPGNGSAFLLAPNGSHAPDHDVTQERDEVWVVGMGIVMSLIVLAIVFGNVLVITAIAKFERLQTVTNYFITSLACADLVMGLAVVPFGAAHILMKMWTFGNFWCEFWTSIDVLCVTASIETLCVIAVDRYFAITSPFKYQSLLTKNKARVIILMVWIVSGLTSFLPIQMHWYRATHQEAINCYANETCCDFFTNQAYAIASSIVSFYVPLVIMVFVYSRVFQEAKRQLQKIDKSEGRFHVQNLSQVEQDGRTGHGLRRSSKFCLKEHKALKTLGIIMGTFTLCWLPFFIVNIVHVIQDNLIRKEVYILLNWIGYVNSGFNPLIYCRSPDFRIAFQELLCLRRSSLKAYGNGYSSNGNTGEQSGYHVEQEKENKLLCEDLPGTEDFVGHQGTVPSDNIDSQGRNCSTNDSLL
CF NFkB inh: cystic fibrosis NF-kB activation inhibition. inhibition, % at 5 µM. AID 588850. 0.86% of 360,000 active. KKLEB NF-kB-GFP reporter, PAF-induced, GFP fluorescence overnight;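 active means at least 50% inhibition at 5 µM, scaled per plate between neutral and stimulator controls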;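 further: PAF is a Pseudomonas aeruginosa culture filtrate used as stimulus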
KKLEB cytotox: reduces viability of KKLEB cystic fibrosis airway cells | AID 602141 | 0.36% of 360,000 active | activity change (cytotoxicity), % at 5 µM | KKLEB CF airway cells viability, ATPlite luminescence, overnight; active compounds read low; cells stimulated with P. aeruginosa culture filtrate;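 active means corrected activity change at or below -50% at 5 µM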
MITF TRPM1 inh: MITF TRPM1 promoter inhibition in SK-MEL-5 cells | 0.83% of 330,000 active | inhibition, % at 12.5 µM | SK-MEL-5 TRPM1 promoter luciferase, 24 h;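 active means mean inhibition across replicates of 60% or more, whatever share of single replicates reaches that level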
Peg3 prom inh: inhibitors of Peg3 promoter | HeLa PEG-Prom luciferase reporter, luminescence, overnight | 1.7% of 360,000 active | inhibition, % at 20 µM;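 active means inhibition of at least 50% at 20 µM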
HIF-2a inh: HIF-2a inhibition; AID 624352; 786-0 RCC cells HIF-2a reporter, luciferase luminescence, overnight; 0.72% of 360,000 active; inhibition, % at 18.8 µM;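 active means inhibition of the luminescence signal of 40% or more relative to plate controls, in a single-dose primary screen at 18.75 µM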
Of the large screens only hits and unclear results are named; the others gave an inactive call. In the library only some 2.8% were active in any assay of this set; here they are far more common.

Cn1c2ccccc2c(=O)c2ccc(C#CC3(N)CCCCC3)cc21	Peg3 prom inh 52
CC1(C)c2[nH]c3ccccc3c2C[C@@H]2C(=O)N(Cc3ccc(F)cc3)C(=O)N21	Peg3 prom inh 62.0
COc1cc(CNC(=O)Nc2nc(C(N)Cc3ccc(Cl)cc3)cs2)cc(OC)c1OC (stereo unspecified)	Peg3 prom inh 86 (no result: Beta2AR agonist, MITF TRPM1 inh)
COc1ccc(NC(=O)/C(Cl)=C(/Cl)S(=O)Cc2ccccc2)cn1 (stereo unspecified)	Beta2AR agonist 50, CF NFkB inh 88, KKLEB cytotox -95, MITF TRPM1 inh 104, Peg3 prom inh 105, HIF-2a inh 94
COc1cc(OC)nc(C(NC(=O)C2CCN(Cc3ccc(Oc4ccccc4)cc3)CC2)c2ccccc2C)n1 (stereo unspecified)	none (no result: Beta2AR agonist, MITF TRPM1 inh)
CN(/N=C/c1cc(Br)cc(Br)c1O)c1cccc(C(F)(F)F)n1	Peg3 prom inh 57
O=C(N/N=C/c1ccc[nH]1)c1ccc(O)cc1	none
O=C(N[C@@H](Cc1ccccc1)C(=O)N[C@@H](Cc1ccccc1)C(=O)O)OCc1ccccc1	none
O=C(C(O)c1ccc(Br)cc1)N1CCC(Nc2ccc3[nH]ncc3c2)CC1 (stereo unspecified)	none (no result: Beta2AR agonist, MITF TRPM1 inh)
O=C1c2cc(Cl)ccc2-c2c(O)cc(Cl)cc21	Peg3 prom inh 75
NC(=S)NN=C1c2cc(OCCN3CCOCC3)ccc2-c2ccc(OCCN3CCOCC3)cc21	MITF TRPM1 inh 79.1, Peg3 prom inh 107.2
Cc1ccc(-c2cc(C(=O)Nc3ccc(S(=O)(=O)N4CC(C)OC(C)C4)cc3)[nH]n2)c(O)c1 (stereo unspecified)	none
Cc1sc(NC(=S)NC(=O)CCc2ccccc2)c(C(N)=O)c1C	CF NFkB inh 50.5
Cc1nn(C)c(C)c1NC(=O)CSc1nc(-c2ccccc2F)nc2c1cnn2-c1ccccc1	none
CCOc1ccc(C(=O)Nc2cccc(-c3nc4cccnc4o3)c2)cc1Cl	Peg3 prom inh 90
NC(=O)CC(NC(=O)c1ccc(Br)cc1)c1ccc(N2CCN(c3ccccc3)CC2)c([N+](=O)[O-])c1 (stereo unspecified)	none
O=C1/C(=C/c2cccc(Br)c2)SC(=S)N1CCC(=O)N(CCO)c1ccccc1	Peg3 prom inh 56
CCOc1cc2[nH]c(=O)n(Cc3ccc(C(=O)NCCCN4CCC(C)CC4)cc3)c(=O)c2cc1OCC	Peg3 prom inh 82.2
O=C(NCc1ccc2c(c1)OCO2)OCc1ccccc1	none (no result: Beta2AR agonist, CF NFkB inh, KKLEB cytotox, MITF TRPM1 inh, Peg3 prom inh)
CCOc1cc(/C=C2/C(=O)ON=C2C)ccc1OCc1ccc(F)cc1	MITF TRPM1 inh inconclusive, Peg3 prom inh 65
O=C1/C(=C/c2ccc3c(c2)OCO3)SC(=S)N1CCC(=O)N(CCO)c1ccccc1	HIF-2a inh 43 (no result: Beta2AR agonist, MITF TRPM1 inh)
Cc1cccc(-c2nc3c(c(SCC(=O)N4CCOCC4)n2)Cc2c(CO)cnc(C)c2O3)c1	Peg3 prom inh 68
CCc1ccc2nc3nc(C)cc(C)c3c(N)c2c1	none
Cc1nc(NC(=O)c2ccco2)sc1-c1csc(Nc2ccc(Cl)cc2)n1	none
CCCS(=O)(=O)NC(=O)C1(C)CCCN(C(=O)c2sccc2C)C1 (stereo unspecified)	none (no result: Beta2AR agonist, MITF TRPM1 inh)
CCNc1nc(N)c(C(=O)c2ccc(Cl)s2)s1	CF NFkB inh 55
CC1CCN(c2nc3ccc(C(=O)NCCCN4CCCCC4)cc3s2)CC1	none
CC1CC(C)CN(CCCNC(=O)c2cc3c(s2)-c2ccccc2OC3)C1 (stereo unspecified)	none
Cc1cc(C)c(S(=O)(=O)N2CCCCC2)cc1N(C)S(=O)(=O)c1ccc(Cl)cc1	Peg3 prom inh 98
CC1=C(C(=O)N(C)C)CC(CC(=O)NCCCN(C)C)C(=O)N1Cc1ccc(F)cc1 (stereo unspecified)	none (no result: Beta2AR agonist, MITF TRPM1 inh)
Cn1ccc2c(-c3ccc(C(N)=O)cc3)cc3c(c21)C1CCC3C1 (stereo unspecified)	none (no result: Beta2AR agonist, MITF TRPM1 inh)
CCOc1cc(/C=C2/C(=O)ON=C2C)ccc1OCc1ccccc1F	Beta2AR agonist 77, Peg3 prom inh 97
Cc1ccc(N=C2NC(=O)/C(=C/c3cn(C)c4ccccc34)S2)cc1C	CF NFkB inh 53.2
Cn1c2ccccc2c(=O)c2cc(C#Cc3ccsc3)ccc21	none
Cc1ccc(Cl)cc1N1CCN(C(=O)Cc2c(C(=O)O)[nH]c3ccccc23)CC1	none
COc1ccc(C(OCC(O)CNCCc2ccccc2)c2ccc(OC)cc2)cc1 (stereo unspecified)	none
Cc1occc1C(=O)N/N=C/c1c(O)ccc2ccccc12	none
COc1cc(NC(=O)c2cc3nc(-c4ccccc4)cc(-c4ccccc4)n3n2)cc(OC)c1OC	Peg3 prom inh 57
CCC(c1nnnn1-c1ccc2c(c1)OCCO2)N1CCN(Cc2c(F)cccc2Cl)CC1 (stereo unspecified)	none (no result: Beta2AR agonist, CF NFkB inh, KKLEB cytotox, MITF TRPM1 inh, Peg3 prom inh)
COc1ccc2c(-c3ccc(OCCN4CCCCC4)cc3)c(-c3ccccc3OC)sc2c1	Peg3 prom inh 92
O=C(CCCc1c[nH]c2ccccc12)NCc1ccccc1F	none
Cc1c(Cl)cccc1N/C(SCC(=O)N1CCCCCC1)=C(/C#N)c1nc2ccccc2s1	CF NFkB inh 54, KKLEB cytotox -65
O=C1OCC2=C1C(c1ccc(F)cc1)c1cc3c(cc1N2)OCCO3 (stereo unspecified)	CF NFkB inh 63.3
CCN(CC)CCOC(=O)C(c1ccccc1)c1ccccc1	KKLEB cytotox -91
CC1(c2nnnn2Cc2ccccc2)CCC(=O)N1C1CC1 (stereo unspecified)	none (no result: Beta2AR agonist, CF NFkB inh, KKLEB cytotox, MITF TRPM1 inh, Peg3 prom inh)
C=CCn1c(C)cc(C2=NNC(=NC(C)(C)C)SC2)c1C	MITF TRPM1 inh 79.2, HIF-2a inh 48.5
O=C(c1ccc2c(=O)n(-c3ccccc3)c(=S)[nH]c2c1)N1CCN(c2ccccc2)CC1	none
CCCc1nc2ccc(Br)cn2c1Cc1ccccc1OC	none (no result: Beta2AR agonist, MITF TRPM1 inh)
CC(C)Oc1ccc(C(CCN)C2CCCCC2)cc1 (stereo unspecified)	MITF TRPM1 inh 87.7, Peg3 prom inh 105.0
COc1ccc(Cl)cc1Nc1nc(N)c2ccccc2n1	none
C=CCNc1ncnc2c1ncn2[C@H]1CN(Cc2ccc3c(c2)OCO3)C[C@@H](CO)O1	none (no result: Beta2AR agonist, MITF TRPM1 inh)
COc1ccccc1C(=O)Nc1nc2cc3c(cc2s1)OCCO3	none
O=C(Nc1ccc(C(=O)O)cc1)Nc1ccc([N+](=O)[O-])cc1	none
COc1ccc(/C=C2/C(=O)ON=C2c2ccccc2)cc1OC	HIF-2a inh 41.2
COc1ccc(NC(=O)Cc2ccccc2)cn1	none

Source: PubChem
